Screens as filed in PubChem.
PPARg SRC1 recr: promotes SRC-1 coactivator recruitment by human PPARgamma; 200,000 tested, 0.41% active; PPARgamma-SRC-1 coactivator recruitment biochemical assay; AID 631; P37231; activation, % at 8 µM; in the data active = activation above about 19%
Target sequence (P37231 whole entry, looked up): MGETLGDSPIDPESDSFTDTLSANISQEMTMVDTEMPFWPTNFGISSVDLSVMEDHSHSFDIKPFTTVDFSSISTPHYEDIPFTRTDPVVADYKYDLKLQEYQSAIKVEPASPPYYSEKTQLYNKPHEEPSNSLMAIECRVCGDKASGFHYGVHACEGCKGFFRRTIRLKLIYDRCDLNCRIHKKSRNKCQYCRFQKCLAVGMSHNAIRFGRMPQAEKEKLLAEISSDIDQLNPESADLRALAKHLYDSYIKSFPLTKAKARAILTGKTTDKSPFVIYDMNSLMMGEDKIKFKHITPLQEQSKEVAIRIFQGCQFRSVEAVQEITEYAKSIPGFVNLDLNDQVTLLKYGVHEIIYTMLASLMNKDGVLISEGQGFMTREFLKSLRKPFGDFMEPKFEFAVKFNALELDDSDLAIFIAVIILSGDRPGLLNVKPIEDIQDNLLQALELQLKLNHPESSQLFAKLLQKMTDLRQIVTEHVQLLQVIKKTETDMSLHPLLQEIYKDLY
SRC2 TRFRET art: flags TR-FRET format artefacts in PPARgamma SRC-2 recruitment agonist screen; TR-FRET artefact counter-screen; stronger effect = higher value; AID 1049; TR-FRET ratio at 8 µM; 200,000 tested, 0.4% active
PPARg SRC2 recr: promotes SRC-2 coactivator recruitment by human PPARgamma; PPARgamma LBD-SRC-2 recruitment, biochemical; activation, % at 8 µM; 200,000 tested, 0.34% active; in the data active = activation above about 22%
PPARg SRC-3 ag: PPARgamma-driven SRC-3 recruitment agonism. P37231. biochemical PPARgamma/SRC-3 coactivator recruitment assay. activation, % at 8 µM. 200,000 tested, 0.26% active; in the data active = activation above about 23%
SRC3 TRFRET art: counter-screen for PPARgamma SRC-3 recruitment agonists: TR-FRET artefact. PPARgamma/SRC-3 format; stronger effect = higher value. TR-FRET ratio at 8 µM. 99,000 tested, 0.39% active. AID 1048
SRC1 TRFRET art: flags TR-FRET format artefacts in PPARgamma SRC-1 recruitment agonist screen | TR-FRET detection artefact counter-screen, emission ratio; stronger effect = higher value | TR-FRET ratio at 8 µM | 99,000 tested, 0.34% active; in the data active = TR-FRET ratio above about 2300
Of the large screens only hits and unclear results are named; the others gave an inactive call. The list is not random: actives were taken first. Their share in the collection is about 0.9%. Rule as the data show it, unless noted: active = TR-FRET ratio above about 2000; inactive = the rest.

O=C(COC(=O)c1cccc(S(=O)(=O)N2CCc3ccccc32)c1)Nc1ncc(Cl)cc1Cl	none
CCn1c(C)nc2cc(C(=O)N/N=C(\C)c3ccccc3O)ccc21	none
S=c1[nH]nc(Cc2cccc3ccccc23)o1	none
CCOc1ccc(NC(=S)Nc2ccc3nsnc3c2)cc1	SRC1 TRFRET art 2443
O=C(Nc1ccccc1-c1nc2ccccc2s1)c1cccnc1	SRC2 TRFRET art 4568
CCC(C)NC(=O)Cn1c(=O)n(CCCC(=O)NCc2ccccc2Cl)c(=O)c2ccccc21 (configuration not stated)	PPARg SRC2 recr 22 (no result: SRC3 TRFRET art, SRC1 TRFRET art)
Cc1ccc(S(=O)(=O)N2CCCC(C(=O)N(Cc3cccs3)C3CC3)C2)cc1 (configuration not stated)	SRC2 TRFRET art 2180
Cc1ccc(NC(=S)NCc2ccc3c(c2)OCO3)cc1C	none
C/C(=N/O)c1ccc2c(c1)OCCOCCOc1cc(/C(C)=N/O)ccc1OCCOCCO2	none
CN(/N=C\c1ccc(O)c(O)c1)c1nc(-c2ccccc2)cc(-c2ccccc2)n1	none
S=c1[nH]nc(-c2ccccc2)n1C1C=CCCC1 (configuration not stated)	SRC1 TRFRET art 2316
CCN1CCCC1CNC(=O)c1cc2c(-c3ccc(Cl)cc3)nn(C)c2s1 (configuration not stated)	PPARg SRC1 recr 22 (no result: SRC3 TRFRET art, SRC1 TRFRET art)
Cc1ccc(S(=O)(=O)N2CCCCC2)cc1NC(=O)CSc1ncnc2ccccc12	none
CCCSc1nc(C)nc2c1c(=O)n(C)c(=O)n2C	PPARg SRC1 recr 24 (no result: SRC3 TRFRET art, SRC1 TRFRET art)
Cc1cccc(NC(=O)c2cc(-c3ccc(C)s3)nc3ccccc23)n1	SRC2 TRFRET art 2007, SRC3 TRFRET art 2191
CC(C)C(C)NC(=O)CSc1nc2scc(-c3ccco3)c2c(=O)n1-c1ccccc1 (configuration not stated)	none (no result: SRC3 TRFRET art, SRC1 TRFRET art)
Cc1nnc2sc(-c3ccc(NC(=O)c4ccc(-c5ccc(Cl)cc5Cl)o4)cc3)nn12	PPARg SRC1 recr 18.7 (no result: SRC3 TRFRET art, SRC1 TRFRET art)
COc1ccc(C2CC(c3ccccc3)=NN2C(=O)COC(=O)c2cc(S(=O)(=O)N3CCOCC3)ccc2Cl)cc1 (configuration not stated)	SRC2 TRFRET art 2080
Cn1c(=O)cc(SCC(=O)NCCC2=CCCCC2)c2ccccc21	none
CC(=O)Nc1ccc(Nc2nc(-c3ccccc3)nc3ccccc23)cc1	none
Cc1ccc(-c2csc3nc[nH]c(=S)c23)cc1C	none
O=C(CSc1ncnc2c1nnn2-c1ccc(F)cc1)NCc1ccco1	PPARg SRC2 recr 23 (no result: SRC3 TRFRET art, SRC1 TRFRET art)
Cc1c(C(=O)Nc2nccs2)sc2nc(-c3cccs3)cc(C(F)(F)F)c12	SRC2 TRFRET art 2020 (no result: SRC3 TRFRET art, SRC1 TRFRET art)
CC1(C)Cc2c(C#N)c(SCC(=O)c3ccccc3)nc(N3CCOCC3)c2CS1	SRC2 TRFRET art 2038 (no result: SRC3 TRFRET art, SRC1 TRFRET art)
NS(=O)(=O)c1ccc(NC(=S)NCc2ccc(Cl)cc2)cc1	PPARg SRC-3 ag 30 (no result: SRC3 TRFRET art, SRC1 TRFRET art)
CC(C)C(C)(C#N)NC(=O)CSc1nc2scc(-c3ccc(F)cc3)c2c(=O)n1Cc1ccccc1 (configuration not stated)	SRC2 TRFRET art 2522, SRC3 TRFRET art 2793, SRC1 TRFRET art 2769
CCN(C(=O)c1cccs1)c1nc(-c2ccc(OC)cc2)cs1	SRC3 TRFRET art 2437
O=C(Nc1cc([N+](=O)[O-])ccc1Cl)c1ccc2c(c1)OCO2	none
CCOc1ccc(CC(=O)N2N=C(C)CC2(O)C(F)(F)F)cc1 (configuration not stated)	none
CN(C)S(=O)(=O)c1ccc(C(=O)NCC(=O)N/N=C/c2ccccc2Cl)cc1	none
O=C(NC1CCCC1)C1CCN(C(=O)c2ccc(-c3ccccc3)cc2)CC1	none
Cc1ccc(NC(=O)CSc2ncnc3ccccc23)cc1S(=O)(=O)N1CCCCCC1	SRC3 TRFRET art 2506
CCn1c(SCC(=O)Nc2ccc(Cl)cc2)nc2nc3c(cc2c1=O)CCCC3	SRC2 TRFRET art 2837, PPARg SRC2 recr 68
COc1ccc(Cn2c(=O)[nH]c3cc(C(=O)NCCc4ccc(S(N)(=O)=O)cc4)ccc3c2=O)cc1	none
CN1CCN(C(=O)CCCOc2cc(=O)n(C)c3ccccc23)CC1	none (no result: SRC3 TRFRET art, SRC1 TRFRET art)
O=C(Cc1nc2ccccc2[nH]c1=O)c1ccccc1	PPARg SRC1 recr 22.5
COc1ccccc1C(=O)Nc1cccnc1	none
CCCCC(=O)Nc1nc2ccc3nc(C)sc3c2s1	SRC2 TRFRET art 1978 (no result: SRC3 TRFRET art, SRC1 TRFRET art)
O=C(Cc1ccccc1)Nc1ccc2c(c1)CCC2	none
CCOc1ccc(-n2nc3c(=S)[nH]nc(C)c3c2C)cc1	SRC3 TRFRET art 2186
O=C(CSc1nnnn1Cc1ccccc1)NCCc1ccccc1	none
S=C(NCc1ccc(Cl)cc1Cl)Nc1ccccc1	PPARg SRC-3 ag 23
CC1=NNC(=O)C1CC(=O)N/N=C(\C)c1ccco1 (configuration not stated)	SRC1 TRFRET art 2343
O=C(c1cc(-c2ccccn2)nc2c(Cl)cccc12)N1CCN(S(=O)(=O)c2ccccc2)CC1	SRC2 TRFRET art 2813, SRC3 TRFRET art 3978
Cn1c(SCc2cc(=O)[nH]c3ccccc23)nnc1-c1ccc(Br)cc1	none (no result: SRC3 TRFRET art, SRC1 TRFRET art)
O=C(Cc1sc(-c2ccccc2)nc1-c1ccccc1)Nc1ccc(Cl)cc1	none (no result: SRC3 TRFRET art, SRC1 TRFRET art)
O=c1oc2ccccc2cc1-c1cn2ccccc2n1	PPARg SRC-3 ag 60.2, SRC3 TRFRET art 3228
CSC1=NC2(CC(c3ccccc3)Oc3cc(O)ccc32)CC(C)(C)N1 (configuration not stated)	PPARg SRC-3 ag 29 (no result: SRC3 TRFRET art, SRC1 TRFRET art)
COC(=O)CN1C2=NCCCN2c2ccccc21	none
Cn1c(O)c(N=NC(=O)Cn2c(C(F)(F)F)nc3ccccc32)c2ccccc21	none
O=C(NC(=S)Nc1ccccc1)c1ccc(Br)o1	PPARg SRC1 recr 22
COc1cc2[nH]c(=S)nc(NC3CCCC3)c2cc1OC	none
Cc1ccc2cc(C#N)c(N3CCCN(C(=O)C4CCCO4)CC3)nc2c1 (configuration not stated)	none (no result: SRC3 TRFRET art, SRC1 TRFRET art)
CCOC(=O)Cc1ncccc1C(=O)Nc1ccc(Oc2ccccc2)cc1	none
COC(=O)c1c(NC(=S)Nc2ccc(C(=O)N3CCOCC3)cc2)sc2c1CCC2	SRC3 TRFRET art 2231
COc1ccc(C(=O)CSc2nnc(-c3ccc(S(=O)(=O)N4CCOCC4)cc3)o2)cc1	PPARg SRC1 recr 24.9 (no result: SRC3 TRFRET art, SRC1 TRFRET art)
O=C(Nc1nc(-c2ccc(S(=O)(=O)N3CCOCC3)cc2)cs1)c1ccccc1	SRC2 TRFRET art 2397 (no result: SRC3 TRFRET art, SRC1 TRFRET art)
N/C(=N\OC(=O)COc1ccc2ccccc2c1Br)c1ccccn1	SRC2 TRFRET art 1993, SRC1 TRFRET art 2360
O=C(CC1CCCC1)Nc1ccc2c(c1)CCC2	PPARg SRC2 recr 57.1 (no result: SRC3 TRFRET art, SRC1 TRFRET art)
COc1ccc(OC)c(-c2c3c([nH]c(=S)c2C#N)CCCC3)c1	SRC1 TRFRET art 2339
